Assay results reported in ChEMBL document CHEMBL1961873, “Compounds: GSK PKIS; Assays: Nanosyn kinase panel” (2012).

Legend:
[1] = molecular target: T1, Muscle, skeletal receptor tyrosine-protein kinase (Homo sapiens) (UniProt O15146); conditions: at 1 µM;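 further: reported value is the mean percent inhibition of MuSK kinase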
T1 sequence (whole entry): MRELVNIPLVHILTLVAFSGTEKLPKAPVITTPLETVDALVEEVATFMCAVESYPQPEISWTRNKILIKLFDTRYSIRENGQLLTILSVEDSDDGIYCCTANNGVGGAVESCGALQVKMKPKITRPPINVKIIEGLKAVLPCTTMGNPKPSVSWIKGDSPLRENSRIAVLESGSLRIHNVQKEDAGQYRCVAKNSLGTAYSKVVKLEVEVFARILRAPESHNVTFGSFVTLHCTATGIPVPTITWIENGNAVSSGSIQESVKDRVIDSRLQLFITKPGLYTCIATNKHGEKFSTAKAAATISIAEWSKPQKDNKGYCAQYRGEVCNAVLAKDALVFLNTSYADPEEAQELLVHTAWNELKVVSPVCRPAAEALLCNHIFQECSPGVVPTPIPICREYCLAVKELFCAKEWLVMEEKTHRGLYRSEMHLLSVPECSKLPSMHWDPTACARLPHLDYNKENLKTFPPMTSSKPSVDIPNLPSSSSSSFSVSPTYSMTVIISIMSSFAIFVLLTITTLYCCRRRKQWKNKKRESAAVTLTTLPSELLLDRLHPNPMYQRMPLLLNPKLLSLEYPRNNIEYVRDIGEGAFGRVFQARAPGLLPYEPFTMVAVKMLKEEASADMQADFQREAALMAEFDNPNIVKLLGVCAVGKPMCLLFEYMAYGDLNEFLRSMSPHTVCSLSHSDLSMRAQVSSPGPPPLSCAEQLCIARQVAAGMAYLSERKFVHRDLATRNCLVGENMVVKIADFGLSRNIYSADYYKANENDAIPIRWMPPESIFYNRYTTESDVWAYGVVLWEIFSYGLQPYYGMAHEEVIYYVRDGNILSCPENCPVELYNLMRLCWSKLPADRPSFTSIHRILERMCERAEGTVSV

[2] = molecular target: Platelet-derived growth factor receptor alpha (Homo sapiens) (UniProt P16234); conditions: at 0.1 µM
[3] = molecular target: Platelet-derived growth factor receptor alpha (Homo sapiens) (UniProt P16234); conditions: at 1 µM
[4] = tested on: Platelet-derived growth factor receptor alpha (Homo sapiens), P16234 [D842V]; conditions: at 0.1 µM
[5] = tested on: Platelet-derived growth factor receptor alpha (Homo sapiens), P16234 [D842V]; conditions: at 1 µM
[6] = tested on: Platelet-derived growth factor receptor alpha (Homo sapiens), P16234 [T674I]; conditions: at 0.1 µM
[7] = tested on: Platelet-derived growth factor receptor alpha (Homo sapiens), P16234 [T674I]; conditions: at 1 µM
[8] = tested on: Platelet-derived growth factor receptor alpha (Homo sapiens), P16234 [V561D]; conditions: at 0.1 µM
[9] = tested on: Platelet-derived growth factor receptor alpha (Homo sapiens), P16234 [V561D]; conditions: at 1 µM
[10] = molecular target: Platelet-derived growth factor receptor beta (Homo sapiens) (UniProt P09619); conditions: at 0.1 µM
[11] = molecular target: Platelet-derived growth factor receptor beta (Homo sapiens) (UniProt P09619); conditions: at 1 µM
[12] = molecular target: Tyrosine-protein kinase FRK (Homo sapiens) (UniProt P42685); conditions: at 0.1 µM
[13] = molecular target: Tyrosine-protein kinase FRK (Homo sapiens) (UniProt P42685); conditions: at 1 µM
[14] = molecular target: Protein-tyrosine kinase 2-beta (Homo sapiens) (UniProt Q14289); conditions: at 0.1 µM
[15] = molecular target: Protein-tyrosine kinase 2-beta (Homo sapiens) (UniProt Q14289); conditions: at 1 µM
[16] = molecular target: Proto-oncogene tyrosine-protein kinase receptor Ret (Homo sapiens) (UniProt P07949); conditions: at 0.1 µM
[17] = molecular target: Proto-oncogene tyrosine-protein kinase receptor Ret (Homo sapiens) (UniProt P07949); conditions: at 1 µM
[18] = tested on: Proto-oncogene tyrosine-protein kinase receptor Ret (Homo sapiens), P07949 [V804L]; conditions: at 0.1 µM
[19] = tested on: Proto-oncogene tyrosine-protein kinase receptor Ret (Homo sapiens), P07949 [V804L]; conditions: at 1 µM
[20] = tested on: Proto-oncogene tyrosine-protein kinase receptor Ret (Homo sapiens), P07949 [Y791F]; conditions: at 0.1 µM

Sequence of Proto-oncogene tyrosine-protein kinase receptor Ret (Homo sapiens) (P07949 whole entry): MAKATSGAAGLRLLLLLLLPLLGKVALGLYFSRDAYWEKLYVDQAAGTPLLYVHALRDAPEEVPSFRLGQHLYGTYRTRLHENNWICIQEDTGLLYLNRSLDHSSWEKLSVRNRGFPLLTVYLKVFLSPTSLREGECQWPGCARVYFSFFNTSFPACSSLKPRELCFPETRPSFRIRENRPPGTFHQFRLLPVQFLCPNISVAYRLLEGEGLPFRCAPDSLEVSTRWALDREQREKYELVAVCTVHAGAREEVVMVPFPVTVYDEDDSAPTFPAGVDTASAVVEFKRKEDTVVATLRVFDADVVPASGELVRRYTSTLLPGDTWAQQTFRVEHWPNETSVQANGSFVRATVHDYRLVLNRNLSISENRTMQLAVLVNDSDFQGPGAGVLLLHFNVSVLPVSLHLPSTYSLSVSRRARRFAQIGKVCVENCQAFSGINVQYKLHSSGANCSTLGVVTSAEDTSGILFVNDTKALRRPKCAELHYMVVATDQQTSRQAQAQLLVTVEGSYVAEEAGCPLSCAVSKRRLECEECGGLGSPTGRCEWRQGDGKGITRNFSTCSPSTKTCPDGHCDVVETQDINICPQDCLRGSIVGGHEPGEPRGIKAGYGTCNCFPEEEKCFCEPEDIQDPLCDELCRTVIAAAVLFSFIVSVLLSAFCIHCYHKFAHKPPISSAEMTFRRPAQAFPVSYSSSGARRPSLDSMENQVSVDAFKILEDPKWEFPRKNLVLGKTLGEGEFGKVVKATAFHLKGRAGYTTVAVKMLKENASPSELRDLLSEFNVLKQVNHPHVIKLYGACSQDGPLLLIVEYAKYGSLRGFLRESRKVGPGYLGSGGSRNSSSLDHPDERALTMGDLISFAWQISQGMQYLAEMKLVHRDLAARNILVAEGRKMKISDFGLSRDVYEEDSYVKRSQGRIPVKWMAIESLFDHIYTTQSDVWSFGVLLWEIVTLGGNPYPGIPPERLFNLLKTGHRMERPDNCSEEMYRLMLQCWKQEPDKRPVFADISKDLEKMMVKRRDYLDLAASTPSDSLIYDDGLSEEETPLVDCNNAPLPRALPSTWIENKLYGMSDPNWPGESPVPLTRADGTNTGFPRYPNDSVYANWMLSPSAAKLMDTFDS
Sequence of Platelet-derived growth factor receptor alpha (Homo sapiens), P16234 [T674I] (P16234 whole entry T674I): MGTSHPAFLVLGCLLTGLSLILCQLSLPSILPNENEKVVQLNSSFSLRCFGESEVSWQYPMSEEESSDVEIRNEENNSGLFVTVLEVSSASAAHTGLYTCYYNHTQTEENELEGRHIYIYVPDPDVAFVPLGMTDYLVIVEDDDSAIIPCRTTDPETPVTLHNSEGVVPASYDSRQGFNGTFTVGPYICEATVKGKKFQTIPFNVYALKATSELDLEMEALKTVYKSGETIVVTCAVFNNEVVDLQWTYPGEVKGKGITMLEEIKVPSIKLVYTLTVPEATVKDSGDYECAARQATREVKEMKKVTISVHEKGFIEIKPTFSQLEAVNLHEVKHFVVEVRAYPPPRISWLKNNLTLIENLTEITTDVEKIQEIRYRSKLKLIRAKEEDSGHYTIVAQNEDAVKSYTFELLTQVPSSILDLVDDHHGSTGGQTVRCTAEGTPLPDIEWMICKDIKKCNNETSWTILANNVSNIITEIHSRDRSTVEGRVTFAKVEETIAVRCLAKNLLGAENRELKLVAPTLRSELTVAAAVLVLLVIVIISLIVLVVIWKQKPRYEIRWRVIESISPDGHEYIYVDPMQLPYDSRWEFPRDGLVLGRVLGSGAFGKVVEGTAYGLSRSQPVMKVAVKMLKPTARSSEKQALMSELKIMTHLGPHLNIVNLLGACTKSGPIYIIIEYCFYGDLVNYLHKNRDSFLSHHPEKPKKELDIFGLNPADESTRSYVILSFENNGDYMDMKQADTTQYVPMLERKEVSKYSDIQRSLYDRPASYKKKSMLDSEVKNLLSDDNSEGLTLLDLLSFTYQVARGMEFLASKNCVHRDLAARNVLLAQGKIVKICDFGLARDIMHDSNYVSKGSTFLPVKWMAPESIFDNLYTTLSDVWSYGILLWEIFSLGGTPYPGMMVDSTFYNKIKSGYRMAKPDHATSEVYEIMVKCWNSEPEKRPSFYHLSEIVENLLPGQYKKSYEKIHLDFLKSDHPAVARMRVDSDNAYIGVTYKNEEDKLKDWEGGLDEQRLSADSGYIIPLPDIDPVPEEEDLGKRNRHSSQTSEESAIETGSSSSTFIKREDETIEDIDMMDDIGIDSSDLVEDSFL
Sequence of Tyrosine-protein kinase FRK (Homo sapiens) (P42685 whole entry): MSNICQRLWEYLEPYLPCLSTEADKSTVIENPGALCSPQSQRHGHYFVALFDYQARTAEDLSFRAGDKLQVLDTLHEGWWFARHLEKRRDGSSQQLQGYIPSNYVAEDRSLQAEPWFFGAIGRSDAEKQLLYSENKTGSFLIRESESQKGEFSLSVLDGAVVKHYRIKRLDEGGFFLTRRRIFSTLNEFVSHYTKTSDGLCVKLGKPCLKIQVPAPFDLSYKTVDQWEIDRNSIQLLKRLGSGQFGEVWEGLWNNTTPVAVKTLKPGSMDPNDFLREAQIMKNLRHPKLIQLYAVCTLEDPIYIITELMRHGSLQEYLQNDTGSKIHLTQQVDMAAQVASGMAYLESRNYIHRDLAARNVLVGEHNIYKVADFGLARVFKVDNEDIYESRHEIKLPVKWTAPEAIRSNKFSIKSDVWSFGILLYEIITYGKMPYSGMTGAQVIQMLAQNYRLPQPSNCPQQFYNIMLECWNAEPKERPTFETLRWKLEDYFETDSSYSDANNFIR
Sequence of Platelet-derived growth factor receptor beta (Homo sapiens) (P09619 whole entry): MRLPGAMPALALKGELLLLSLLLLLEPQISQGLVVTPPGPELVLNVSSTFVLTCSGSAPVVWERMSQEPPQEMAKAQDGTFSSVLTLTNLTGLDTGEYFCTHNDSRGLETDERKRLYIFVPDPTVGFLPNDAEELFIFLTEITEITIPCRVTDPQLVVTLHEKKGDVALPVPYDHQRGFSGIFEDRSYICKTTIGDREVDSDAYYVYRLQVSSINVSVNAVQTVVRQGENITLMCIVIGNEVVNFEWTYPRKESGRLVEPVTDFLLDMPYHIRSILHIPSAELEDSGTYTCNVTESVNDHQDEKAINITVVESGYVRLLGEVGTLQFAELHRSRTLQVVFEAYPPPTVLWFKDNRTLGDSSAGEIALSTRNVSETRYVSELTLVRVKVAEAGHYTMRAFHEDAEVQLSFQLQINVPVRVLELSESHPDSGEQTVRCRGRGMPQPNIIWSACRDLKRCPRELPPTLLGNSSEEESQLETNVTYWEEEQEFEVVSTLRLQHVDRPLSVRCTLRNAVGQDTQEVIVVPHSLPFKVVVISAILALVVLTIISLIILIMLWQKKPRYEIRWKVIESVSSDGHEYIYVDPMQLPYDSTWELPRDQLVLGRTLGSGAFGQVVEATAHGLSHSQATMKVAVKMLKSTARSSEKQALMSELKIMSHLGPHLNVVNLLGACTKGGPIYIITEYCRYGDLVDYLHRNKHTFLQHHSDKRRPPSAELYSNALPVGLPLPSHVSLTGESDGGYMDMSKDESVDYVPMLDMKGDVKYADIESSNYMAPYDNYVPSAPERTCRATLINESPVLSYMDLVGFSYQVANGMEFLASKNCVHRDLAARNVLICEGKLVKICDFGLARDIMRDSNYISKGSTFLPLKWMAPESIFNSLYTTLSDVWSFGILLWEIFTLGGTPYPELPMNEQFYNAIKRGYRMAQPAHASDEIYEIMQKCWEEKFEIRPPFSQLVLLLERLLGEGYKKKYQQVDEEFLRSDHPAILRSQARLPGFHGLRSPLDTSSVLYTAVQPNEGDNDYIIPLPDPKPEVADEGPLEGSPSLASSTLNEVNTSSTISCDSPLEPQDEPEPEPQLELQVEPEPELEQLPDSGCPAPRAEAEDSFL
Sequence of Platelet-derived growth factor receptor alpha (Homo sapiens), P16234 [V561D] (P16234 whole entry V561D): as the sequence (P16234 whole entry T674I) above, with V561D, I674T counted along it

Compound | inhibition [1] | inhibition [2] | inhibition [3] | inhibition [4] | inhibition [5] | inhibition [6] | inhibition [7] | inhibition [8] | inhibition [9] | inhibition [10] | inhibition [11] | inhibition [12] | inhibition [13] | inhibition [14] | inhibition [15] | inhibition [16] | inhibition [17] | inhibition [18] | inhibition [19] | inhibition [20]
Nc1ncnc2occ(-c3ccc(NC(=O)Nc4cc(C(F)(F)F)cc(C(F)(F)F)c4)cc3)c12 | 89.3% | 79.8% | 79.7% | 14.7% | 66.7% | 60.3% | 94.9% | 90.5% | 96% | 67.8% | 81.5% | 1.36% | 4.51% | 8.32% | 19.4% | 76.4% | 81.4% | 38.4% | 77% | 60.7%
COc1ccc(COc2ccc(Cc3cnc(N)nc3N)cc2OC)cc1 | 9.52% | 10.9% | 15.7% | 0.95% | 1.88% | 2.62% | 1.3% | 2.4% | 5.93% | 8.68% | 10% | -0.22% | 2.07% | -3.39% | -2.43% | 9.65% | 9.77% | 6.53% | 9.69% | 12.4%
COc1cc(C)c(NC(=O)CN(C)C)cc1Nc1nc(Nc2cccc(F)c2C(N)=O)c2cc[nH]c2n1 | 28.9% | 7.3% | 16.9% | 1.18% | 3.96% | 0.9% | 3.29% | 1.13% | 10.8% | 2.12% | 15% | 0.21% | 1% | 93.1% | 98% | 1.91% | 5.56% | 4.41% | 20.7% | 5.09%
Nc1nc(-c2ccc3c(c2)C(=Cc2cc(Br)c(O)c(Br)c2)C(=O)N3)cs1 | 2.75% | 2.1% | 5.96% | 0.96% | 2.21% | 0.36% | -0.01% | 2.02% | 2.58% | 1.75% | 7.52% | 0.6% | 3.29% | -1.15% | 6.43% | 7.13% | 12.3% | 1.75% | 9.79% | 3.97%
Cc1cccc(-c2n[nH]cc2-c2ccc3ncccc3n2)n1 | 2.87% | 10.7% | 55.3% | 18.8% | 68.7% | 1.71% | 0.07% | 12.3% | 53% | 2.42% | 26.5% | 1.55% | -0.81% | -4.16% | 0.67% | 1.65% | 15.1% | -1.82% | 2.72% | 3.64%
CN(C)c1cc2c(Nc3ccc4nc(Cc5ccccc5)[nH]c4c3)ncnc2cn1 | 0.22% | 9.58% | 24.4% | 4.07% | 5.67% | 5.35% | 6.9% | 5.97% | 22.8% | 5.76% | 12.1% | -0.33% | 3.88% | 15.7% | 11.8% | 7.21% | 13.2% | 3.89% | 7.59% | 6.91%
NC(=O)c1cccc(Nc2nccc(Nc3cccc4[nH]ncc34)n2)c1 | 15.3% | 23.7% | 71.3% | 13.2% | 67.7% | -2.44% | 4.54% | 20.7% | 70.4% | 42.1% | 84% | 61.6% | 93.9% | 9.7% | 65.5% | 37.8% | 82.1% | 5.88% | 39.4% | 46%
CCn1c(-c2nonc2N)nc2c(N3CCCC3)nccc21 | 3.11% | -0.08% | 6.63% | 1.78% | 3.11% | 0.33% | 0.11% | 3.21% | 3.61% | 3.37% | 8.55% | -0.17% | 0% | 1.2% | -3.88% | 4.49% | 20.8% | 0.68% | -0.73% | 0%
CC(C)=Cc1cccc2c1/C(=N/Nc1ccc(S(N)(=O)=O)cc1)C(=O)N2 | 36.3% | 20.3% | 64.9% | 12.2% | 58.5% | 7.43% | 46.5% | 15% | 62.5% | 17.4% | 62.6% | 1.44% | 5.49% | 3.24% | 27.5% | 14.8% | 60.7% | 16.4% | 67.4% | 6.44%
NS(=O)(=O)c1ccc(N/N=C2\C(=O)Nc3ccc(C(=O)NCCc4c[nH]cn4)cc32)cc1 | 43.1% | 23.6% | 65.6% | 15.9% | 62.5% | 6.94% | 14.5% | 12.9% | 54.9% | 38.6% | 82.7% | 0.73% | 3.44% | 12.8% | 24.2% | 15.3% | 57.8% | 42.6% | 83.5% | 22.8%
CCn1c(-c2nonc2N)nc2c(C#CC(C)(C)O)nc(CN3CCCC3)cc21 | 4.26% | 7.83% | 13.1% | 3.09% | 5.71% | 2.75% | 0.39% | 2.19% | 6.46% | 3.33% | 12.2% | 0.91% | -0.12% | -0.18% | -7.23% | -0.08% | 9.99% | 0.92% | 4.79% | 5.91%
O=C1NC(=O)C(c2ccc(Cl)cc2)=C1Nc1ccc(Cl)c(C(=O)O)c1 | 2.23% | 1.93% | 7.23% | 1.16% | 2.61% | 0.45% | 1.25% | 3.89% | 3.15% | 4.09% | 6.67% | -0.84% | 0.85% | -2.28% | 3.24% | 3.14% | 2.98% | 0.34% | -0.69% | 0.25%
COc1cc2ncn(-c3cc(OCc4ccccc4Cl)c(C(N)=O)s3)c2cc1OC | 21.2% | 46.7% | 90.5% | 30.4% | 82.2% | 9.35% | 69.7% | 39.1% | 83.3% | 41% | 86.5% | 2.63% | 2.45% | -1.12% | 6.28% | 17.7% | 60.8% | 4.73% | 26.9% | 20.7%
